# In ChEMBL document CHEMBL1157539, “Thousands of chemical starting points for antimalarial lead identification” (Nature, 2010):
# How the values were obtained:
# Type in all cases: functional
# Plasmodium falciparum [1] = assay: GSK_TCMDC: Inhibition of Plasmodium falciparum 3D7 in whole red blood cells, using parasite LDH activity as an index of growth. Test compounds present at 2uM
# Plasmodium falciparum [2] = assay: GSK_TCMDC: Inhibition of Plasmodium falciparum Dd2 in whole red blood cells, using parasite LDH activity as an index of growth. Test compounds present at 2uM
# HepG2 = assay: GSK_TCMDC: Percent inhibition of human HepG2 cell line. Test compounds present at 10uM.
Structure (SMILES),Inhibition (Plasmodium falciparum [1]),Inhibition (Plasmodium falciparum [2]),Inhibition (HepG2)
COc1ccc(CCn2c(=N)c(C(=O)NCc3cccnc3)cc3c(=O)n4ccccc4nc32)cc1,98%,5%,16%
O=C(Nc1ccc(Cl)c(Cl)c1)C1CCC(=O)N1[C@@H](Cc1ccccc1)C(=O)NCCc1ccc(Cl)cc1 (stereo partly specified),95%,0%,3%
COc1ccc2c(=NN=Cc3ccc(F)cc3)cc(C)[nH]c2c1,100%,99%,4%
O=C(NCc1ccc(F)cc1)Nc1ccc(-c2ccc(-c3nc4ccccc4[nH]3)cc2)cc1,100%,98%,43%
O=C(NCCCCN1CCC(c2cccc3ccccc23)CC1)c1ccc(NC(=O)c2ccc(Cl)cc2)cc1,99%,39%,20%
O=C(Nc1n[nH]c2nc(-c3ccco3)c(Br)cc12)c1ccc(CN2CCCC2)cc1.O=C(O)C(O)C(O)C(=O)O,100%,53%,1%
CCN(CCCN1CCCCC1)c1cc(C)nc(Nc2ccc(C)cc2Cl)n1.O=C(O)C(F)(F)F,93%,25%,44%
CCN(CCCN1CCCCC1)c1cc(C)nc(Nc2ccc(C(F)(F)F)cc2)n1.O=C(O)C(F)(F)F,100%,99%,26%
C=CC[C@H](C[C@H](O)[C@H](Cc1ccccc1)NC(=O)c1ccc(-c2cccnn2)cc1)C(=O)NC1CCCCC1,83%,0%,2%
COc1ccccc1-c1csc(C(=O)NCC2CCN(Cc3ccc(C(C)C)cc3)C2)c1.O=C(O)C(F)(F)F (stereo unspecified),81%,6%,24%
CC(C)Nc1cc(C(=O)N[C@@H](Cc2ccccc2)[C@H](O)CNC2CCCCC2)cc(N2CCCCS2(=O)=O)c1.O=CO,98%,98%,9%
Cc1[nH]c(C)c(-c2ccc(OCc3ccc(F)cc3)nc2)c(=O)c1Br,97%,97%,41%
CC[C@H]1CN(Cc2ccccc2Br)CC[C@H]1CCCc1ccnc2ccc(O)cc12,86%,2%,12%
Cc1ccc2[nH]c(-c3cc(-c4ccc(CO)cc4)cnc3N)nc2c1.O=C(O)C(F)(F)F,95%,6%,52%
COc1cc2ccccc2c(CNCCCCCCNCc2c(OC)c(OC)cc3ccccc23)c1OC.CS(=O)(=O)O,95%,89%,100%
CCCCCN1CCC(CNS(=O)(=O)c2ccc(C(=O)Nc3cccc(C(F)(F)F)c3)cc2)CC1.O=C(O)C(F)(F)F,98%,13%,13%
COc1ccc(C2CCN(CCN3CCC(NC(=O)c4ccc(-c5cccc(C(F)(F)F)c5C(F)(F)F)cc4)CC3)CC2)c(OC)c1,100%,61%,35%
